PubChem BioAssay AID1159580 (chemical genetic matrix, 2015)
Screen size: about 5,500 compounds; about 2,000 (36%) were called active. Roughly 18% stayed inconclusive and do not appear here. Cut-off read from the data, not from the text of the source: active = normalized growth mostly below about 0.91 (no sharp cut-off); inconclusive = no clear call, values can overlap the other calls; inactive = mostly above about 0.92. The list shows a part of the results.

Test: chemical genetic growth profiling, strain panel (AID 1159580);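 note: tested at 20 µM; growth read once vehicle control cultures reached saturation at 30 °C; 1 = growth at the plate median or of vehicle wells; lower values mean less growth of the strain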
Conditions: growth OD

Measured: normalized growth

COC(=O)C[C@H]1C(C)(C)C2(O)OC34CC2C(=O)[C@]1(C)C3CC[C@]1(C)C4=CC(=O)O[C@H]1c1ccoc1 (some centres not stated)
inactive: S. cerevisiae deletion strains, locus YJR043C, strain POL32, stronger effect = lower value 0.992 | S. cerevisiae deletion strains, locus YJR066W, strain TOR1, stronger effect = lower value 0.92 | S. cerevisiae deletion strains, locus YKL009W, strain mrt4, stronger effect = lower value 1.03 | S. cerevisiae deletion strains, locus YKL068W, stronger effect = lower value 1.01 | S. cerevisiae deletion strains, locus YKL085W, strain MDH1 (second series), stronger effect = lower value 1.02 | S. cerevisiae deletion strains, locus YKL085W, strain MDH1, stronger effect = lower value 1.02 | S. cerevisiae deletion strains, locus YKL160W, strain elf1, stronger effect = lower value 1.01 | S. cerevisiae deletion strains, locus YKL190W, strain CNB1, stronger effect = lower value 0.994 | S. cerevisiae deletion strains, locus YKR001C, strain vps1, stronger effect = lower value 1.01 | S. cerevisiae deletion strains, locus YKR026C, strain gcn3, stronger effect = lower value 0.991 | S. cerevisiae deletion strains, locus YKR091W, strain srl3, stronger effect = lower value 0.985 | S. cerevisiae deletion strains, locus YLL001W, strain dnm1, stronger effect = lower value 1.02 | S. cerevisiae deletion strains, locus YLL026W, stronger effect = lower value 0.998 | S. cerevisiae deletion strains, locus YLL041C, strain sdh2, stronger effect = lower value 0.979 | S. cerevisiae deletion strains, locus YLR027C, strain aat2, stronger effect = lower value 1 | S. cerevisiae deletion strains, locus YLR039C, strain RIC1, stronger effect = lower value 1.05 | S. cerevisiae deletion strains, locus YLR058C, strain SHM2, stronger effect = lower value 1 | S. cerevisiae deletion strains, locus YLR102C, strain apc9, stronger effect = lower value 1.01 | S. cerevisiae deletion strains, locus YLR113W, strain HOG1, stronger effect = lower value 1.01 | S. cerevisiae deletion strains, locus YLR221C, strain rsa3, stronger effect = lower value 0.991 | S. cerevisiae deletion strains, locus YLR258W, strain gsy2, stronger effect = lower value 0.989 | S. cerevisiae deletion strains, locus YLR262C, strain YPT6 (second series), stronger effect = lower value 1 | S. cerevisiae deletion strains, locus YLR262C, strain YPT6, stronger effect = lower value 1.08 | S. cerevisiae deletion strains, locus YLR268W, strain sec22, stronger effect = lower value 0.998 | S. cerevisiae deletion strains, locus YLR320W, strain mms22, stronger effect = lower value 0.989 | S. cerevisiae deletion strains, locus YLR342W, strain FKS1, stronger effect = lower value 0.977 | S. cerevisiae deletion strains, locus YLR357W, strain rsc2, stronger effect = lower value 0.999 | S. cerevisiae deletion strains, locus YLR370C, strain arc18, stronger effect = lower value 0.967 | S. cerevisiae deletion strains, locus YLR371W, strain rom2, stronger effect = lower value 0.998 | S. cerevisiae deletion strains, locus YLR384C, strain iki3, stronger effect = lower value 0.975 | S. cerevisiae deletion strains, locus YLR418C, strain cdc73, stronger effect = lower value 1.03 | S. cerevisiae deletion strains, locus YML016C, strain PPZ1, stronger effect = lower value 1 | S. cerevisiae deletion strains, locus YML032C, strain rad52, stronger effect = lower value 1.01 | S. cerevisiae deletion strains, locus YML120C, strain ndi1, stronger effect = lower value 0.981 | S. cerevisiae deletion strains, locus YML124C, strain tub3, stronger effect = lower value 1.01 | S. cerevisiae deletion strains, locus YMR058W, strain fet3, stronger effect = lower value 0.999 | S. cerevisiae deletion strains, locus YMR078C, strain ctf18, stronger effect = lower value 1.01 | S. cerevisiae deletion strains, locus YMR125W, strain sto1, stronger effect = lower value 0.982 | S. cerevisiae deletion strains, locus YMR129W, stronger effect = lower value 0.994 | S. cerevisiae deletion strains, locus YMR205C, strain PFK2, stronger effect = lower value 1.01 | S. cerevisiae deletion strains, locus YMR223W, strain ubp8, stronger effect = lower value 1.01 | S. cerevisiae deletion strains, locus YMR231W, strain pep5, stronger effect = lower value 0.957 | S. cerevisiae deletion strains, locus YMR307W, strain GAS1, stronger effect = lower value 0.93 | S. cerevisiae deletion strains, locus YNL067W, strain RPL9B, stronger effect = lower value 1 | S. cerevisiae deletion strains, locus YNL071W, strain lat1, stronger effect = lower value 0.989 | S. cerevisiae deletion strains, locus YNL153C, strain GIM3, stronger effect = lower value 1.01 | S. cerevisiae deletion strains, locus YNL183C, strain NPR1, stronger effect = lower value 0.931 | S. cerevisiae deletion strains, locus YNL209W, strain ssb2, stronger effect = lower value 0.984 | S. cerevisiae deletion strains, locus YNL233W, strain BNI4, stronger effect = lower value 0.985 | S. cerevisiae deletion strains, locus YNL248C, strain rpa49, stronger effect = lower value 1 | S. cerevisiae deletion strains, locus YNL250W, strain rad50, stronger effect = lower value 1.01 | S. cerevisiae deletion strains, locus YNL271C, strain bni1, stronger effect = lower value 1.01 | S. cerevisiae deletion strains, locus YNL298W, strain CLA4, stronger effect = lower value 1 | S. cerevisiae deletion strains, locus YNL307C, strain MCK1, stronger effect = lower value 1 | S. cerevisiae deletion strains, locus YNL322C, strain KRE1 (second series), stronger effect = lower value 0.981 | S. cerevisiae deletion strains, locus YNR049C, strain mso1, stronger effect = lower value 0.988 | S. cerevisiae deletion strains, locus YNR052C, strain pop2, stronger effect = lower value 1.01 | S. cerevisiae deletion strains, locus YOL006C, strain TOP1, stronger effect = lower value 1.01 | S. cerevisiae deletion strains, locus YOL012C, strain htz1 0.65 | S. cerevisiae deletion strains, locus YOL147C, strain pex11, stronger effect = lower value 1.01 | S. cerevisiae deletion strains, locus YOR001W, strain rrp6, stronger effect = lower value 0.953 | S. cerevisiae deletion strains, locus YOR061W, strain CKA2, stronger effect = lower value 1.01 | S. cerevisiae deletion strains, locus YOR069W, strain VPS5, stronger effect = lower value 0.997 | S. cerevisiae deletion strains, locus YOR070C, strain gyp1, stronger effect = lower value 0.992 | S. cerevisiae deletion strains, locus YOR080W, strain dia2, stronger effect = lower value 0.988 | S. cerevisiae deletion strains, locus YOR083W, strain WHI5, stronger effect = lower value 1.02 | S. cerevisiae deletion strains, locus YOR106W, strain vam3, stronger effect = lower value 1.03 | S. cerevisiae deletion strains, locus YOR136W, strain idh2, stronger effect = lower value 1.01 | S. cerevisiae deletion strains, locus YOR144C, strain elg1, stronger effect = lower value 1.02 | S. cerevisiae deletion strains, locus YOR184W, strain ser1, stronger effect = lower value 0.996 | S. cerevisiae deletion strains, locus YOR231W, strain MKK1, stronger effect = lower value 1.01 | S. cerevisiae deletion strains, locus YOR265W, strain rbl2, stronger effect = lower value 0.984 | S. cerevisiae deletion strains, locus YOR270C, strain vph1, stronger effect = lower value 0.98 | S. cerevisiae deletion strains, locus YOR290C, strain snf2, stronger effect = lower value 0.97 | S. cerevisiae deletion strains, locus YOR316C, strain cot1, stronger effect = lower value 1.02 | S. cerevisiae deletion strains, locus YPL051W, strain arl3, stronger effect = lower value 1.01 | S. cerevisiae deletion strains, locus YPL078C, strain atp4, stronger effect = lower value 1.01 | S. cerevisiae deletion strains, locus YPL106C, strain sse1, stronger effect = lower value 0.969 | S. cerevisiae deletion strains, locus YPL240C, strain hsp82, stronger effect = lower value 0.988 | S. cerevisiae deletion strains, locus YPL241C, strain CIN2, stronger effect = lower value 1 | S. cerevisiae deletion strains, locus YPL256C, strain CLN2, stronger effect = lower value 0.942 | S. cerevisiae deletion strains, locus YPR119W, strain clb2, stronger effect = lower value 1.01 | S. cerevisiae deletion strains, locus YPR141C, strain kar3, stronger effect = lower value 1.01 | S. cerevisiae deletion strains, locus YPR163C, strain tif3, stronger effect = lower value 1.01 | S. cerevisiae deletion strains, locus YPR167C, strain met16, stronger effect = lower value 1.01 | S. cerevisiae deletion strains, strain wtn01, stronger effect = lower value 1 | S. cerevisiae strains, strain wild type, stronger effect = lower value 0.996
